Tau FP inhib: qHTS for Inhibitors of Tau Fibril Formation, Fluorescence Polarization; Microtubule-associated protein tau (Homo sapiens), P10636; K18 P301L tau heparin fibrillization, Alexa594 FP, 6 h; Potency, µM (series often up to 57.7 µM), hits mostly inhibitors; actives 0.39% (n = 280,000); AID 1468, 2008; further: nearly all actives have a fitted effect of over 55% in size
Target sequence (P10636 561-689 P618L limits assumed): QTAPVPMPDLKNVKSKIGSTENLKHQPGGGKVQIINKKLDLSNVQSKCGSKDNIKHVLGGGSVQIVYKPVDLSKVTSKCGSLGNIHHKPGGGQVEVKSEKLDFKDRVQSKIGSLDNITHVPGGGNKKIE
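Human K18 P301L fragment (15 uM unlabeled plus 0.24 uM Alexa 594-labeled) in 100 mM sodium acetate pH 7 with compound, aggregation induced by 20 uM heparin for 6 hr at 37 C. ThT (30 uM) added for 1 hr, then Alexa 594 FP read.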
Tau fluor cs: Counterscreen qHTS for Inhibitors of Tau Fibril Formation, Fluorescence Polarization | tau K18 P301L Alexa594 fluorescence, heparin fibrillization | Potency, µM (top dose mostly 57.7 µM) | actives 0.93% (n = 280,000) | AID 1463, 2008; further: nearly all actives have a fitted effect of over 55% in size
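Human K18 P301L tau (15 uM unlabeled plus 0.24 uM Alexa 594-labeled, final) in 100 mM sodium acetate pH 7 was mixed with compound and 20 uM heparin and incubated 6 hr at 37 C.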
RORgamma inh: qHTS for inhibitors of ROR gamma transcriptional activity; Drosophila S2 Gal4-RORgamma UAS-luciferase reporter, 20 h; actives 5.4% (n = 310,000); AID 2551, 2010; Nuclear receptor ROR-gamma (Mus musculus), P51450; Potency, µM (top dose mostly 53.6 µM), actives largely listed as inhibitors; further: nearly all actives have a fitted effect of over 60% in size
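Read-out: Photinus luciferase luminescence; inhibitors lower reporter signal. Insect Schneider cells with Gal4-ROR gamma fusion under metallothionein promoter, UAS reporter; 700 uM final copper sulfate induction, 20 hr, ambient temperature.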
VP16 counter: VP16 counterscreen qHTS for inhibitors of ROR gamma transcriptional activity | Drosophila S2 Gal4-VP16 UAS-luciferase, luminescence, 20 h | Potency, µM (series often up to 53.6 µM), most hits filed as inhibitors | actives 3.5% (n = 310,000) | AID 2546, 2010;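 further: Gal4-VP16 expression switched on by copper sulfate through the metallothionein promoter; nearly all actives have a fitted effect of over 50% in size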
Tau fibril ThT: qHTS for Inhibitors of Tau Fibril Formation, Thioflavin T Binding | Microtubule-associated protein tau (Homo sapiens), P10636 | recombinant tau K18 P301L, heparin-induced fibrillization, ThT fluorescence | Potency, µM (series often up to 57.4 µM), hits mostly inhibitors | actives 2.1% (n = 270,000) | AID 1460, 2008; further: nearly all actives have a fitted effect of over 55% in size
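Fibril formation assay: tau K18 P301L at 15 uM with trace Alexa 594 label, heparin inducer 20 uM, pH 7 sodium acetate buffer, 37 C for 6 hr; endpoint ThT signal.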
Large screens that a line does not name were inactive; ! = not active in a repeat; [ ] = dose if it differs, or a comment. Hits are enriched below; roughly 7.3% of the tested compounds scored in any of these assays. The call rests on the fitted dose curve; in most records, active means well fitted curve in the direction sought with a large enough effect; inconclusive means small, poorly fitted or top-dose-only effect, or another doubt; inactive means no such curve, though single readings can be large; an effect the other way counts as inactive or inconclusive.

O=C(c1ccc2c(c1)OCO2)C1CCCN(Cc2ccccn2)C1 (configuration not stated)	RORgamma inh 3.16µM, VP16 counter inconclusive
Cc1cccc(-n2c(C)n[nH]c2=S)c1C	RORgamma inh 16µM, VP16 counter inconclusive
C=CCN1CC[C@@]2(C)c3cc(O)ccc3CC1[C@@H]2C	none
Cc1cc(O)c2c(c1)C(=O)c1cc(O)cc(O)c1C2=O	Tau fluor cs 16µM[quencher], VP16 counter inconclusive, Tau fibril ThT 10µM
Clc1ccc(-c2nc3ccc(Cl)cn3c2CN2CCOCC2)cc1	RORgamma inh inconclusive, VP16 counter inconclusive
CC(=O)OCC1=C[C@H]2[C@@H]3C(C)(C)[C@]3(OC(=O)Cc3ccccc3)C[C@@H](C)[C@]2(O)[C@@H]2C=C(C)C(=O)[C@@]2(O)C1	VP16 counter inconclusive (no result: Tau FP inhib, Tau fluor cs, Tau fibril ThT)
Cc1ccccc1-n1c(/C=C/c2c(C)[nH]c3ccccc23)nc2ccccc2c1=O	Tau FP inhib inconclusive, Tau fluor cs 4µM[quencher], Tau fibril ThT inconclusive (no result: RORgamma inh, VP16 counter)
Cc1ccccc1CCNCc1cc2cccc(C)c2[nH]c1=O	RORgamma inh inconclusive, VP16 counter 10µM (no result: Tau FP inhib, Tau fluor cs, Tau fibril ThT)
CC(=O)Oc1ccc(Cl)c2cccnc12	RORgamma inh 0.562µM, VP16 counter 0.708µM
C[C@H]1COC2=C1C(=O)C(=O)c1c2ccc2c1CCCC2(C)C	Tau FP inhib inconclusive, Tau fibril ThT 12.6µM
Cc1ccc2c(Cl)cc(Cl)c(O)c2n1	Tau FP inhib inconclusive, RORgamma inh 0.56µM!, VP16 counter 0.89µM!
COC(=O)[C@H]1[C@H](c2ccccc2)C(=O)[C@@]2(O)c3ccccc3O[C@@]12c1ccccc1	none
OCCBr	none (no result: Tau FP inhib, Tau fluor cs, Tau fibril ThT)
Cc1sc2c(c1C)C(c1ccc(C(C)(C)C)cc1)=NCC(=O)N2CC(=O)Nc1nccs1	RORgamma inh 11.2µM, VP16 counter inconclusive
CN1CCc2cc(O)cc3c2C1Cc1ccc(O)c(O)c1-3 (configuration not stated)	Tau FP inhib 40µM, Tau fluor cs 18µM[quencher], Tau fibril ThT 16µM (no result: RORgamma inh, VP16 counter)
CC(C)=CCCN1CCC(NC(=O)C(O)(c2ccccc2)C2CCCC2)CC1 (configuration not stated)	none (no result: Tau FP inhib, Tau fluor cs, Tau fibril ThT)
CN1CSC(=S)N(C)C1	RORgamma inh 10µM, VP16 counter 11µM
Fc1ccc(-c2nc3c(-c4ccc(F)cc4)cnn3cc2CCN2CCOCC2)cc1	Tau fibril ThT inconclusive
CCCCC/C=C\C/C=C\C/C=C\C/C=C\CCCC(=O)OCCN	VP16 counter inconclusive, Tau fibril ThT inconclusive
COc1ccc2c(c1O)-c1cccc3c1C(C2)N(C)CC3 (configuration not stated)	Tau FP inhib inconclusive, Tau fibril ThT inconclusive (no result: RORgamma inh, VP16 counter)
CCN1CCc2ccccc2C1	none
Cc1cccc(-n2c(C)nc3ccccc3c2=O)c1C	none
COc1ccc(C(=O)C2CCCN(Cc3cccc(C)n3)C2)c(OC)c1 (configuration not stated)	RORgamma inh inconclusive
COC(=O)C(O)(c1ccc(N=Cc2ccccc2O)c(C)c1)C(F)(F)F (configuration not stated)	none
c1ccc(Cn2ccnc2)cc1	Tau FP inhib inconclusive
Cc1ccc(CNCCc2ccccc2F)cc1	none
COC(=O)[C@]1(C)CC[C@@]2(C)CC[C@@]3(C)C4=CC=C5C(=CC(=O)C(O)=C5C)[C@@]4(C)CC[C@@]3(C)C2C1 (some centres not stated)	Tau FP inhib inconclusive, Tau fluor cs inconclusive, RORgamma inh 4µM, VP16 counter 3.5µM, Tau fibril ThT 28µM
